Data published in PubChem BioAssay AID540259 (Broad Institute, 2011).
Potency and affinity values are given separately. The source made the active and inactive calls.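 How the source made its calls: active means cell killing, meaning signal decrease, with fitted half-maximal dose at or below ten times the top valid tested dose; inconclusive means poor fit, or flat curve with 30 to 70% signal loss; inactive means the rest.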

test: ATP-based viability loss in HeLa cells – cell-based, CellTiter-Glo luminescence, cherry-pick samples, cytotoxicity control for MITF activator project, dose response (AID 540259); conditions: 24 h; series mostly up to 35 µM; activity change, negative = cytotoxicity: at the top concentration;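 further: 0% = DMSO neutral control and -100% = mitoxantrone positive control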

Compound | activity change, negative = cytotoxicity
CN(C)c1ccc(/C=C/c2cccc[n+]2[O-])cc1 | 9.81% (inactive)
Cc1cccc(Nc2nc3c(s2)CCCC3)c1 | -9.87% (inactive)
CCCC(=O)N1c2ccc(-c3csc(N)n3)cc2CC1C (centres undefined) | 16% (inactive)
Cc1ccc(-c2cn(-c3ccccc3)c(=S)[nH]2)cc1C | 20% [at 11 µM] (inactive)
Cc1ccnc(NC(=O)C2CC(=O)N(Cc3ccccc3)C2)c1 (centres undefined) | 18.2% (inactive)
COc1cc(/C=C/c2noc(-c3ccccc3O)n2)ccc1OC(C)=O | -3.83% (inactive)
c1ccc(SCc2nc(-c3ccccn3)no2)cc1 | 17% (inactive)
Cc1cc(C)n2nc(SCN3C(=O)c4ccccc4C3=O)nc2n1 | -0.893% (inactive)
Cc1ccc(/C=N/N2C(=O)c3ccccc3NC2c2ccc(C)cc2)cc1 (centres undefined) | -11.9% (inactive)
CCCCC(=O)Nc1sc2c(c1C#N)CC(C)(C)OC2 | 4.44% (inactive)
Cc1ccc(N2C(=O)S/C(=C/c3cn(C)c4ccccc34)C2=O)cc1 | -2.79% (inactive)
O=C(O)c1ccc(N/N=C/c2cccc(C(F)(F)F)c2)cc1 | -0.976% (inactive)
COc1ccc(-c2nn(-c3ccccc3)cc2C#N)cc1 | 16.9% (inactive)
c1ccc2c(Nc3nnc(-c4ccncc4)s3)cccc2c1 | 0.946% (inactive)
